UCHL1 block: human UCHL1 deubiquitinase inhibition. P09936. purified UCHL1, Ub-rhodamine cleavage fluorescence. inhibition, % at 20 µM. 0.2% of 47,000 active
Target sequence (P09936 whole entry, looked up): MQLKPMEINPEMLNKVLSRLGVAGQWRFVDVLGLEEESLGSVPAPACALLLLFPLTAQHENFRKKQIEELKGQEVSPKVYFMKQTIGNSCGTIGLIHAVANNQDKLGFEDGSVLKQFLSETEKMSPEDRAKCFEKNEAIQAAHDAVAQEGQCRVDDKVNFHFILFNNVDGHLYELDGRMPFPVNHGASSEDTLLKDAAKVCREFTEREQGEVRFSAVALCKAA
USP7 block: inhibitors of human USP7 deubiquitinase; 0.3% of 47,000 active; inhibition, % at 20 µM; purified USP7, Ub-rhodamine cleavage fluorescence
OTUD3 inh: human OTUD3 deubiquitinase inhibition | purified OTUD3, Ub-rhodamine fluorescence, 2 h | inhibition, % at 25 µM | AID 1645858 | 0.7% of 47,000 active
Numbers without * were called inactive; · = not tested or not shown. Shown are actives, neighbours in structure and some others; about 0.83% of the full set was active somewhere. Cut-off read from the data, not from the text of the source: active = inhibition above about 30%; inactive = the rest.

SMILES	UCHL1 block	USP7 block	OTUD3 inh
Cc1ccc(C(=O)c2cn(CC(=O)Nc3ccc4c(c3)OCO4)c3ccccc3c2=O)cc1	7	33*	22
COc1ccc(NS(=O)(=O)c2ccc(N3CCCC3)c(NC(=O)/C=C/c3ccccc3)c2)cc1	3	6	2
CCOC(=O)c1cc2c(=O)n3ccccc3nc2n(Cc2ccco2)c1=NC(=O)COc1ccc2ccccc2c1	43*	27	-41
O=C(NC1CCCc2ccccc21)c1cc(=O)[nH]c2ccccc12 (configuration not stated)	-2	4	-1
O=C(c1ccccc1)N(Cc1ccccn1)c1nc2ccc(F)cc2s1	-3	-2	7
CN1CCN(C(=O)CN2C(=O)C3CCCN3C(=O)c3cc(F)ccc32)CC1 (configuration not stated)	-1	2	6
CN(C)c1ccc(CNc2nn3c(-c4cccnc4)cnc3s2)cc1	3	4	40*
CS(=O)(=O)c1ccc(Cl)c(NC(=O)COC(=O)c2ccc3[nH]c4c(c3c2)CCCC4)c1	8	12	1
Cc1ccc(CNC(=O)CCCn2c(=O)c3ccccc3n(CC(=O)Nc3cc(C)[nH]n3)c2=O)cc1	-2	-1	-4
c1ccc2c(N3CCCC3)nnc(-c3nc(C4CC4)no3)c2c1	1	-14	3
O=C(Cn1c(=O)n(-c2ccccc2)c(=O)c2ccc(C(=O)NCc3ccc4c(c3)OCO4)cc21)NCCC1=CCCCC1	3	10	58*
CCc1nnc(NC(=O)CN(Cc2ccccc2)S(=O)(=O)c2ccc(Cl)cc2)s1	0	0	-3
Cc1cccc(NC(=O)c2nc3c(=O)[nH]c4cc(C)ccc4n3n2)c1	5	1	-25
O=C(NCc1cccnc1)[C@@H]1CC[C@@H]2[C@@H](CCN2Cc2ccco2)O1	1	5	1
O=C(c1cc2c(s1)CN(C1CC1)C2)N1CCN(c2ccccn2)CC1	-1	-62	-3
O=C(c1cccc([N+](=O)[O-])c1)N(c1ccccn1)c1ccccn1	-3	-1	-1
COc1cccc(-c2ccc3nc(N4CCC(C(N)=O)CC4)sc3n2)c1	3	-1	0
Cc1cc(O)c2c3c(c(O)cc2c1)C(=O)c1c(O)cccc1C3=O	67*	60*	67*
Cc1ccc(C(=O)c2cn(CC(=O)Nc3ccc(F)c(F)c3)c3ccc(F)cc3c2=O)cc1	-3	19	-40
O=C(CCn1c(=O)c2sccc2n(Cc2ccc([N+](=O)[O-])cc2)c1=O)NCc1ccccc1	10	21	44*
CC(C)=CCC/C(C)=C/CC/C(C)=C/COc1c(O)cc(C=O)c(C=O)c1O	92*	93*	84*
Cc1nn(-c2ccccc2)cc1-c1noc(C(=O)NCCCc2ccccc2)n1	4	-4	20
COc1ccccc1-n1nnc(C(=O)Nc2ccc(Oc3ccccc3)cc2)c1C	6	13	8
CC1(C(=O)NC2CCCC2)CCC(=O)N1Cc1cccc(F)c1 (configuration not stated)	-3	-4	-4
COc1ccc(CCn2c(-c3ccc(C)cc3)nc3c(c(=O)c4ccccc4n3C)c2=O)cc1	1	2	-3
SMILES	UCHL1 block	USP7 block	OTUD3 inh
O=C1CN(C(=O)COc2cccc3ccccc23)c2ccccc2N1	5	0	2
CCn1cc2c(n1)c(=O)n(Cc1ccccc1)c(=O)n2CC(=O)Nc1ccc(C(C)C)cc1	3	14	8
COc1ccc(OC)c(NC(=O)CSc2nc(C)nc3c2oc2ccccc23)c1	4	3	13
COc1cc(/C=C/C(=O)OCC(=O)Nc2ccc([N+](=O)[O-])cc2OC)ccc1O	24	34*	47*
Fc1ccc(Nc2ncnc3c(-c4ccccc4)noc23)cc1	-2	4	3
CCN(CC)CCNc1nc(SC(C)C)nc2sc3c(c12)CC(C)(C)OC3	-1	-36	-7
COc1ccccc1CNC(=O)CCC(=O)Nc1ccc2nc(N3CCC(C)CC3)cc(C)c2c1	1	-5	-19
Cc1ccc(NC(=O)Cn2cc(C(=O)c3ccccc3)c(=O)c3cc(C)ccc32)cc1	0	32*	-1
O=C(Nc1ccc(N2CCN(Cc3ccc(F)cc3)C2=O)nc1)C1CCC1	3	4	22
CN1CCN(CCC(=O)Nc2cc(C(F)(F)F)ccc2Cl)CC1	1	0	10
O=C(CCCCn1c(=O)c2ccccc2n(CC(=O)NCCC2=CCCCC2)c1=O)NCc1ccc2c(c1)OCO2	0	-3	-1
Nc1c(-c2nc(-c3ccccc3Cl)no2)nnn1-c1ccc(Cl)cc1	12	56*	4
COc1ccccc1CC(=O)N1CCC(Cc2ccccc2)CC1	3	-1	19
CCOC(=O)N1CCC(NC(=O)c2cc(C(=O)Nc3ccc(S(=O)(=O)N4CCCCC4)cc3)ccc2CO)CC1	6	8	39*
COc1ccc(OC)c(C2=NO[C@]3(C(=O)Nc4ccccc43)[C@H]2C(=O)c2ccc(OC)c(OC)c2)c1	85*	5	1
COC(=O)CC1CC2=C(C(=O)c3c(O)cccc3C2=O)C(C)O1 (configuration not stated)	5	-132	24
COc1ccc(-c2nnc(SCC(=O)Nc3ccc(C)cc3)n2C2CCCCC2)cc1OC	0	-15	17
COc1ccc(NC(=O)CSc2ccc(F)cc2)cc1	1	0	16
CCNc1oc(-c2ccc(S(=O)(=O)N3CCCCC3)cc2)nc1C#N	5	7	5
O=C(NCc1ccco1)c1nn(C23CC4CC(CC(C4)C2)C3)cc1[N+](=O)[O-]	0	-6	10
O=C(COc1nsnc1N1CCOCC1)Nc1ccc(F)c(F)c1	2	-4	2
Cc1ccccc1NC(=O)Nc1ccccc1OCc1cc(=O)n2ccccc2n1	6	6	12
COc1ccc(OC)c(NC(=O)c2ccc(-n3nnnc3SC)cc2)c1	1	-3	-5
CC/C=C\C/C=C\C/C=C\CCCCCCCC(=O)O	35*	41*	73*
O=C(COc1nsnc1N1CCOCC1)Nc1ccccc1F	-2	0	81*
SMILES	UCHL1 block	USP7 block	OTUD3 inh
CCCCC[C@H](O)/C=C/C=C/CCCCCCCC(=O)O	0	-6	21
O=C1c2c(O)c(Cl)cc3c2[C@@]2(Oc4ccc(O)c5c4[C@]3(O2)[C@@H]2O[C@@H]2C5=O)[C@@H]2O[C@H]12	84*	82*	89*
O=c1cc(-c2ccc(O)c(O)c2)oc2cc(O[C@@H]3O[C@H](CO)[C@@H](O)[C@H](O)[C@H]3O)cc(O)c12	31*	36*	97*
COC(=O)c1ccccc1NC(=O)Cn1c(=O)n(CCCC(=O)NCc2ccco2)c(=O)c2ccccc21	3	11	68*
COc1ccccc1NC(=O)NCc1nnnn1-c1ccccc1	3	4	14
COc1ccc(-c2nc(-c3cn(-c4ccccc4)nn3)no2)c(OC)c1	2	5	35*
Cc1ccc(C(=O)Nc2ccc3nccnc3c2)cc1	0	2	6
O=c1[nH]c(-c2ccncc2)nc2c1CCN(Cc1ccc(Cl)cc1)C2	-1	-1	2
O=C(NCc1ccc2c(c1)OCO2)c1ccsc1	-2	3	-5
CC(=O)N1CCc2cc(S(=O)(=O)NC(Cc3ccccc3)C(=O)Nc3cccc(Cl)c3C)ccc21 (configuration not stated)	11	26	38*
O=C(Cn1nnc2ccccc21)Nc1nc(-c2ccc3c(c2)CCN3C(=O)c2ccccc2F)cs1	6	24	23

Bioassay records: PubChem BioAssay, Buhrlage Lab, Dana-Farber Cancer Institute and Novartis Institutes for BioMedical Research (Cambridge, Mass)
